# Test results taken from PubChem BioAssay (Tox21).
# A number with no mark means an inactive call. Records with an inconclusive call do not appear. A call without a number means that no potency is given here. Active and inactive are the calls of the source. Unless noted, calls come from the whole dose curve; as a rule, active = well fitted curve in the direction sought with a large enough effect in the repeat runs; inconclusive = weak or mixed curves; inactive = no such curve, though single readings can be large; an effect the other way counts as inactive or inconclusive.
# Key:
# [1] = qHTS assay for small molecule agonists of the p53 signaling pathway (AID 651631; calls by dose curve; note: nearly all actives have a fitted effect of over 15% in size)
# Procedure, shortened: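 HCT-116 p53RE-bla reporter line, 16 h compound treatment at 37 °C, then fluorescence after 2 h with B/G FRET substrate.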
# [2] = qHTS assay for small molecules that induce genotoxicity in human embryonic kidney cells expressing luciferase-tagged ATAD5 (AID 651632); note: nearly all actives have a fitted effect of over 15% in size
# Procedure, shortened: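 HEK293T cells carrying luciferase-tagged ATAD5 were given compound or DMSO vehicle and incubated 16 hr at 37C, 5% CO2. Luciferase activity was read after 30 min at room temperature with Amplite; a rise signals genotoxic stress.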
# [3] = qHTS assay for small molecule agonists of the p53 signaling pathway - cell viability (AID 651633; calls by dose curve;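 note: p53RE-bla HCT reporter cells with a stable beta-lactamase p53 reporter; series mostly up to about 83 µM; nearly all actives have a fitted effect of over 30% in size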)
# Procedure, shortened: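 p53RE-bla cells were treated with compound for 16 hours at 37 C. Cytotoxicity was then measured as CellTiter-Glo luminescence after 30 min at room temperature.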
# [4] = qHTS assay for small molecules that induce genotoxicity in human embryonic kidney cells expressing luciferase-tagged ATAD5 - cell viability (AID 651634; calls by dose curve; note: nearly all actives have a fitted effect of over 25% in size)
# Procedure, shortened: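 HEK293T cells carrying luciferase-tagged ATAD5, 2,000 cells/well, exposed to compound for 15.5 hr at 37C. Viability read as live-cell protease activity by CellTiter-Fluor fluorescence after 30 min at 37C.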
# [5] = qHTS assay for small molecule disruptors of the mitochondrial membrane potential - cell viability (AID 720634; calls by dose curve;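 note: human HepG2 liver cancer cells; series mostly up to about 83 µM; nearly all actives have a fitted effect of over 20% in size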)
# Procedure, shortened: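 HepG2 cells, 2,000 per well, attached overnight, then treated 1 hr at 37 C, 5% CO2. Viability read as ATP by CellTiter-Glo luminescence after 30 min at room temperature. Read in the same wells as the m-MPI membrane-potential dye assay.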
# [6] = qHTS assay for small molecule disruptors of the mitochondrial membrane potential (AID 720635); note: potency is the fitted concentration of half-maximal effect
# Procedure, shortened: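 HepG2 cells exposed to compound 1 hr at 37C, then Mito-MPS dye 30 min. Ratio read of aggregate (540/590 nm) versus monomer (490/535 nm) fluorescence.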
# [7] = qHTS assay to test for compound auto fluorescence at 590 nm (red) in HepG2 cells (AID 720674)
# Procedure, shortened: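 Seeding: 2,000 HepG2 cells/well, MEM/10% FBS, overnight 37 C. Dosing: compound vs DMSO. Incubation: 1 hr, 37 C, 5% CO2. Read: fluorescence 540 ex/590 em, Rose Bengal sodium as red reference.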
# [8] = qHTS assay to test for compound auto fluorescence at 535 nm (green) in HepG2 cells (AID 720675)
# [9] = qHTS assay to test for compound auto fluorescence at 460 nm (blue) in HEK293 cells (AID 720678)
# Procedure, shortened: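 HEK293, 2,000 cells/well, 10% dialyzed FBS; attach 4-5 hr 37C; pin compound or DMSO; o/n 37C/5% CO2; fluorescence 405/460 nm; triamterene-equivalent units.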
# [10] = qHTS assay to test for compound auto fluorescence at 590 nm (red) in HEK293 cells (AID 720679)
# Procedure, shortened: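 Intensity at 540nm excitation and 590nm emission is reported as Rose Bengal sodium-equivalent autofluorescence. Measurements followed overnight exposure (37C, 5% CO2) of HEK293 cells, 2,000 per well, to 23 nL compound.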
# [11] = qHTS assay to test for compound auto fluorescence at 535 nm (green) in HEK293 cells (AID 720680)
# [12] = qHTS assay to test for compound auto fluorescence at 460 nm (blue) in HEK293 cell free culture (AID 720681)
# Procedure, shortened: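 Compounds were added to cell-free DMEM with 10% FBS and fluorescence read directly. The blue channel used 405 nm excitation and 460 nm emission, with triamterene as the reference fluorophore.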
# [13] = qHTS assay to test for compound auto fluorescence at 590 nm (red) in HEK293 cell free culture (AID 720683)
# Procedure, shortened: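 Cell-free wells of DMEM with 10% FBS received compound, and intrinsic fluorescence was read at excitation/emission 540/590 nm. Values expressed as equivalence to Rose Bengal sodium.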
# [14] = qHTS assay to test for compound auto fluorescence at 590 nm (red) in HepG2 cell free culture (AID 720684)
# Procedure, shortened: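 Compound was pinned into wells holding MEM with 10% FBS and no cells, and red fluorescence was read at Ex/Em 540/590 nm. Signal is expressed as auto fluorescence equivalency relative to Rose Bengal sodium.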
# [15] = qHTS assay to test for compound auto fluorescence at 460 nm (blue) in HepG2 cell free culture (AID 720685)
# Procedure, shortened: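 Compound (23 nL) or DMSO pinned into cell-free MEM with 10% FBS; blue fluorescence read at 405/460 nm excitation/emission, expressed as auto-fluorescence equivalency to triamterene.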
# [16] = qHTS assay to test for compound auto fluorescence at 535 nm (green) in HepG2 cell free culture (AID 720686)
# [17] = qHTS assay to test for compound auto fluorescence at 460 nm (blue) in HepG2 cells (AID 720687)
# Procedure, shortened: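 HepG2 cells in MEM with 10% FBS, attached overnight at 37 C, were exposed to compound or DMSO for 1 hr at 37 C, 5% CO2. Blue fluorescence was read at 405/460 nm, with triamterene as reference fluorophore.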
# [18] = biological target: Glucocorticoid receptor (Homo sapiens) (UniProt P04150); test: qHTS assay to identify small molecule agonists of the glucocorticoid receptor (GR) signaling pathway (AID 720691; active = well fitted activation curve with a large enough effect in the signal ratio in the repeat runs, not every such curve was filed as active; the % refers to the signal ratio)
# Procedure, shortened: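 GR-bla HeLa cells carrying a GRE-driven beta-lactamase reporter, exposed to compounds for 18 h at 37 C. Reporter activation read as fluorescence after 2 h with LiveBLAzer B/G FRET substrate at room temperature.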
# [19] = biological target: Glucocorticoid receptor (Homo sapiens) (UniProt P04150); test: qHTS assay to identify small molecule antagonists of the glucocorticoid receptor (GR) signaling pathway (AID 720692; active = well fitted inhibition curve with a large enough effect in the signal ratio in the repeat runs, not every such curve was filed as active; the % refers to the signal ratio)
# Procedure, shortened: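 GR-bla HeLa cells carrying a GRE-driven beta-lactamase reporter received compound after 4 h plating, then dexamethasone (5 nM final). After 18 h at 37C, the FRET substrate was loaded for 2 h at room temperature and fluorescence read.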
# [20] = qHTS assay to test for compound auto fluorescence at 535 nm (green) in HEK293 cell free culture (AID 720682)
# Procedure, shortened: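 Steps: dispense DMEM/10% FBS into empty wells; pin in compound or DMSO; measure fluorescence at 485/535 nm. Values are fluorescein equivalents.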
# Sequence of Glucocorticoid receptor (Homo sapiens) (P04150 whole entry, looked up): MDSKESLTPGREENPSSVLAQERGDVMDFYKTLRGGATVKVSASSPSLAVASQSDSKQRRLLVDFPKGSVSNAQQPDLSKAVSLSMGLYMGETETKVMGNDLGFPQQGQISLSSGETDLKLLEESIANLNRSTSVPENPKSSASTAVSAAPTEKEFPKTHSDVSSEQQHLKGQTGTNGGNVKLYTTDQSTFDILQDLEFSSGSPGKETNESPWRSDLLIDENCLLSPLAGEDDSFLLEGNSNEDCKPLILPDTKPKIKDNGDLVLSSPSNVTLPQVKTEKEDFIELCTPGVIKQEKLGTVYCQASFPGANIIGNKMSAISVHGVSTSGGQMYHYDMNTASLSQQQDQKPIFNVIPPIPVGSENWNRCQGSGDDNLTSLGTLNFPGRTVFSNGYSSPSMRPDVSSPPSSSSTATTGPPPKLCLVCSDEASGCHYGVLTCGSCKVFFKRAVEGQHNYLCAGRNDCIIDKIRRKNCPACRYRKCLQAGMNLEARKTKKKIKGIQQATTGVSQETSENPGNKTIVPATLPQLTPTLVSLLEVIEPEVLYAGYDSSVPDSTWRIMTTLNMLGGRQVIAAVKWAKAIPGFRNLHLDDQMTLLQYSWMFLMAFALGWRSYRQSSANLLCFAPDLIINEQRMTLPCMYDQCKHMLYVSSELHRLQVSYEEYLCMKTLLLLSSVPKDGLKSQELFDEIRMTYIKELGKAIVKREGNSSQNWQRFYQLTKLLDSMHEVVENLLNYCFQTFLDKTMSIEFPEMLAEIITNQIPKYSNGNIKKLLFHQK
smiles,measurement,setting,value
CCN(CC)C(=O)N(CC)CC,Potency,[1],inactive
same,Potency,[2],inactive
same,Potency,[3],inactive
same,Potency,[4],inactive
same,Potency,[5],inactive
same,Potency,[6],inactive
same,outcome,[7],inactive
same,outcome,[8],inactive
same,outcome,[9],inactive
same,outcome,[10],inactive
same,outcome,[11],inactive
same,outcome,[12],inactive
same,outcome,[13],inactive
same,outcome,[14],inactive
same,outcome,[15],inactive
same,outcome,[16],inactive
same,outcome,[17],inactive
same,Potency,[18],inactive
same,Potency,[19],inactive
OCCN(CCO)CCN(CCO)CCO,Potency,[1],inactive
same,Potency,[2],inactive
same,Potency,[3],inactive
same,Potency,[4],inactive
same,Potency,[5],inactive
same,Potency,[6],inactive
same,outcome,[7],inactive
same,outcome,[8],inactive
same,outcome,[9],inactive
same,outcome,[10],inactive
same,outcome,[12],inactive
same,outcome,[20],inactive
same,outcome,[14],inactive
same,outcome,[15],inactive
same,outcome,[16],inactive
same,Potency,[18],inactive
same,Potency,[19],inactive
NNS(=O)(=O)c1ccc(Oc2ccc(S(=O)(=O)NN)cc2)cc1,Potency,[1],inactive
same,Potency,[2],inactive
same,Potency,[3],inactive
same,Potency,[4],inactive
same,Potency,[5],inactive
same,outcome,[7],inactive
same,outcome,[8],inactive
same,outcome,[9],inactive
same,outcome,[10],inactive
same,outcome,[11],inactive
same,outcome,[12],inactive
same,outcome,[20],inactive
same,outcome,[13],inactive
same,outcome,[14],inactive
same,outcome,[15],inactive
same,outcome,[16],inactive
same,outcome,[17],inactive
CC/C=C\CCOC(=O)C(C)C,Potency,[1],inactive
same,Potency,[2],inactive
same,Potency,[3],inactive
same,Potency,[4],inactive
same,Potency,[5],inactive
same,outcome,[7],inactive
same,outcome,[8],inactive
same,outcome,[9],inactive
same,outcome,[10],inactive
same,outcome,[11],inactive
same,outcome,[12],inactive
same,outcome,[20],inactive
same,outcome,[14],inactive
same,outcome,[15],inactive
same,outcome,[16],inactive
same,outcome,[17],inactive
same,Potency,[18],inactive
COc1cc(N)c(Cl)cc1C(=O)NC1CCN(Cc2ccccc2)CC1,Potency,[1],inactive
same,Potency,[2],inactive
same,Potency,[3],inactive
same,Potency,[4],inactive
same,Potency,[5],inactive
same,"fluorescence, relative to Rose Bengal",[7],-0.629% [at 18.6 µM]
same,"fluorescence, % of fluorescein control",[8],0.0143% [at 18.6 µM]
same,"fluorescence, % of triamterene",[9],0.111% [at 18.6 µM]
same,"fluorescence, % of fluorescent control",[10],-0.139% [at 18.6 µM]
same,"fluorescence, % of fluorescein",[11],0.0161% [at 18.6 µM]
same,"fluorescence, % of fluorescent control",[12],-0.0892% [at 18.6 µM]
same,activity change,[20],-0.0003% [at 18.6 µM]
same,"fluorescence, % of Rose Bengal",[14],0.723% [at 18.6 µM]
same,"fluorescence, % of fluorescent control",[15],2.92% [at 18.6 µM]
same,"fluorescence, % of fluorescein control",[16],-0.0056% [at 18.6 µM]
same,"fluorescence, % of fluorescent control",[17],0.034% [at 18.6 µM]
same,Potency,[18],inactive
CCN[C@H]1CN(CCCOC)S(=O)(=O)c2sc(S(N)(=O)=O)cc21,Potency,[1],inactive
same,Potency,[2],inactive
same,Potency,[3],inactive
same,Potency,[4],inactive
same,Potency,[5],inactive
same,Potency,[6],inactive
same,"fluorescence, relative to Rose Bengal",[7],-0.145% [at 18.6 µM]
same,"fluorescence, % of fluorescein control",[8],-0.244% [at 18.6 µM]
same,"fluorescence, % of triamterene",[9],0.009% [at 18.6 µM]
same,"fluorescence, % of fluorescent control",[10],0.0594% [at 18.6 µM]
same,"fluorescence, % of fluorescent control",[12],0.113% [at 18.6 µM]
same,"fluorescence, % of fluorescent control",[13],-0.021% [at 18.6 µM]
same,"fluorescence, % of Rose Bengal",[14],0.0022% [at 18.6 µM]
same,"fluorescence, % of fluorescent control",[15],-0.0073% [at 18.6 µM]
same,"fluorescence, % of fluorescein control",[16],0.0136% [at 18.6 µM]
same,"fluorescence, % of fluorescent control",[17],-0.117% [at 18.6 µM]
same,Potency,[18],inactive
CC(C)=CCC[C@](C)(O)[C@@H]1CC=C(C)CC1,Potency,[1],inactive
same,Potency,[2],inactive
same,Potency,[3],inactive
same,Potency,[4],inactive
same,Potency,[5],inactive
same,Potency,[6],30.6 µM (active)
same,outcome,[7],inactive
same,outcome,[8],inactive
same,outcome,[9],inactive
same,outcome,[10],inactive
same,outcome,[12],inactive
same,outcome,[13],inactive
same,outcome,[14],inactive
same,outcome,[15],inactive
same,outcome,[16],inactive
same,outcome,[17],inactive
same,Potency,[18],inactive
